Test results as given in PubChem BioAssay AID1259325 (C. David Weaver Laboratory, Vanderbilt University, 2017).
The campaign covered roughly 63,000 compounds. About 30 (0.05%) were called active. How the calls were made is not given here. The list is a sample of the results.

Target: G protein-activated inward rectifier potassium channel 2 (Homo sapiens) (UniProt P48051)
Assay: activators of human GIRK2 potassium channels (AID 1259325)
Conditions: HEK293-GIRK2 thallium flux, Thallos fluorescence, MPD

Sequence of G protein-activated inward rectifier potassium channel 2 (Homo sapiens) (P48051 whole entry, looked up): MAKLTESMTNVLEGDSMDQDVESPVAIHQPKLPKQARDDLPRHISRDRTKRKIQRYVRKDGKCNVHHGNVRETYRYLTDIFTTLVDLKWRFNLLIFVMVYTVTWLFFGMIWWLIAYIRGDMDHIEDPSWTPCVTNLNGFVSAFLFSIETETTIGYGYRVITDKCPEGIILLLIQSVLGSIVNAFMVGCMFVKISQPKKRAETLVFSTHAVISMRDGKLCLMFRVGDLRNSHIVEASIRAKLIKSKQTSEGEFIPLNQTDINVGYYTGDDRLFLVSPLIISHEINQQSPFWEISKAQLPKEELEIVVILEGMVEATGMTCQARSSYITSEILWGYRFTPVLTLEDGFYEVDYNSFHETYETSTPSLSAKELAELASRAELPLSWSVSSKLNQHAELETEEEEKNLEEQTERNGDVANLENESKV

outcome, inactive:
Cc1cc(NC(=O)c2ccc([N+](=O)[O-])o2)n(-c2nc3c(F)cccc3s2)n1
O=C(Cc1csc(Nc2ccc(OC(F)(F)F)cc2)n1)NCc1ccncc1
COC(=O)c1ccccc1NS(=O)(=O)c1ccc(N2C(=O)CCC2=O)cc1
Cc1cc(C(=O)Nc2nc3c(C)ccc(Cl)c3s2)on1
COc1ccc(CC(=O)NC2CC(O)C(CO)C2)cc1OC (stereo not drawn)
Cc1cc(C)c(C)c(S(=O)(=O)N2CCC(S(C)(=O)=O)C2)c1C (stereo not drawn)
O=C(OC1CN(c2nc3c(Cl)cccc3s2)C1)c1ccc(=O)[nH]n1
O=C(c1ccc(OC(F)(F)F)cc1)N1CCC(CSC2=NCCS2)CC1
COc1ccc(-c2csc(Cc3nc(-c4ccc(C(F)(F)F)cc4)no3)n2)cc1OC
COc1cc(C2c3c(oc4ccc(C)cc4c3=O)C(=O)N2CCO)cc(OC)c1OC (stereo not drawn)
Cc1oc2cc(OC(=O)N3CCOCC3)ccc2c(=O)c1-c1ccc(Br)cc1
O=C(CSc1nc2ccccc2o1)N1CCN(c2cc(N3CCCCC3)ncn2)CC1
O=C(Nn1cnc2c(cnn2-c2ccccc2)c1=O)c1ccc(Cl)cc1Cl
O=C1/C(=C/c2cc(Br)cc3c2OCOC3)Oc2cc(OC(=O)N3CCOCC3)ccc21
Cc1ccc(Nc2c(C(=O)N3CCOCC3)cnc3ccccc23)cc1C
COc1ccc(NC(=O)CCc2csc(NC(=O)c3ccc[nH]c3=O)n2)cc1Cl
COCCCn1c(C(=O)Nc2cccc(C)c2C)cc2c(=O)n(C)c(=O)n(C)c21
COc1ccc(C2C(C(=O)Nc3ccccc3)=C(C)Nc3nc(C)nn32)cc1OC (stereo not drawn)
COc1ccccc1OCC#CCNC(=O)CSc1nc2ccccc2s1
CCOc1ccccc1C(=O)Nc1ccc(C)c(N2CCCC2=O)c1
COC(=O)c1ccc(S(=O)(=O)NCCC(O)c2cc(C)oc2C)cc1 (stereo not drawn)
Cc1nnsc1C(=O)NCC1CCN(C(=O)c2ccoc2)CC1
CCC1CCCCN1C(=O)c1cnc2nc(C)ccc2c1Nc1ccc(S(C)(=O)=O)cc1 (stereo not drawn)
COc1ccc(NC(=O)c2cn(Cc3ccc(NC(=O)c4ccccc4F)cc3)cn2)cc1
CS(=O)(=O)N1CCc2nc(NC(=O)/C=C/c3ccccc3Cl)sc2C1
C=C1C(=O)O[C@H](CCCCCCCC)C1C(=O)O (stereo partly drawn)
COc1cc(CN2CC(c3nc4ccc(C)cc4[nH]3)C2)cc(OC)c1
COc1ccc(C(O)=C2C(=O)C(=O)N(c3cc(C)on3)C2c2ccc(C)cc2)cc1OC (stereo not drawn)
COc1cc(OC)cc(C(=O)Nc2ccc(Cl)c3ncsc23)c1
Cc1ccc(=O)n(CC(=O)N2CCC(Cc3ccccc3)CC2)n1
O=S(=O)(c1cccc(Cl)c1Cl)N1CCN(c2ccc(-c3ccccc3)nn2)CC1
O=C(C1CCN(c2ccc(-c3ccccc3)nn2)CC1)N1CCN(Cc2ccccc2)CC1
COc1ccc(N2CCN(CCCn3c(C)cn4c5c(=O)[nH]c(=O)n(C)c5nc34)CC2)cc1
O=C(O)CCC/C=C\C[C@@H]1[C@@H](/C=C/C(=O)COc2cccc(C(F)(F)F)c2)[C@H](O)C[C@@H]1O
O=C(c1cc(-c2ccco2)[nH]n1)N1CC(c2nc(-c3ccc[nH]c3=O)no2)C1
COc1ccc(OCc2noc(CNC(=O)/C=C/c3cccs3)n2)cc1
COc1ccc(OCc2noc(CNC(=O)c3ccc4nsnc4c3)n2)cc1
CC1CCC(NC(=O)C2CCN(c3nc4c(-c5ccccc5F)csc4c(=O)[nH]3)CC2)CC1 (stereo not drawn)
Cc1ccc(C)c(NC(=O)CSc2ncnc3nc(N4CCc5ccccc5C4)sc23)c1
O=C1NC(=NCCc2cccc(F)c2)S/C1=C\c1ccc2ncccc2c1
O=C(NCCC(O)c1cccc2ccccc12)Nc1ccccc1 (stereo not drawn)
O=C(Cc1ccccc1Cl)N1CCCC(c2nnc(-c3ccccc3F)s2)C1 (stereo not drawn)
CC(=O)Nc1nc2c(s1)CN(CC(=O)Nc1ccc(OC(F)(F)F)cc1)CC2
CCOCCn1c(-n2nc(C)cc2C)nc2c1c(=O)n(Cc1ccccc1F)c(=O)n2C
CCOC(=O)C1CCc2sc(NC(=O)CCc3c(C)nn(C)c3C)nc21 (stereo not drawn)
O=S(=O)(/C=C/c1ccccc1)NCc1ccc(C(O)c2cccs2)s1 (stereo not drawn)
COC(=O)c1ccccc1NC(=O)Cn1nc2nc(N3CCCC(C)C3)ccn2c1=O (stereo not drawn)
Cc1cccc(Cn2c(N3CCC(C(N)=O)CC3)nc3c2c(=O)[nH]c(=O)n3C)c1
CCCn1c(=O)c2cc(Cl)ccc2n2c(SCC(=O)Nc3ccc4c(c3)OCO4)nnc12
O=C(NCc1ccc2c(c1)OCO2)C1CCN(c2ncnc3c2sc2ncccc23)CC1
COc1ccc2c(=O)c3c(oc2c1)C(=O)N(CCCN(C)C)C3c1ccccc1 (stereo not drawn)
CC(=O)Nc1cccc(C#Cc2cncnc2Nc2ccc(OCc3cccc(F)c3)c(Cl)c2)n1
O=S(=O)(Cc1nc(-c2ccc(OCc3ccccc3)cc2)no1)c1ccccc1
O=C(NC1CCN(C(=O)c2cn(-c3ccc(Cl)cc3)nn2)CC1)C1CCCC1
COc1cccc(CSc2nc(C)c(CC(=O)Nc3cccc(Cl)c3C)c(=O)[nH]2)c1
COc1cc(-c2nc(CSc3nc4ccccc4c(=O)n3C)c(C)o2)cc(OC)c1OC
Cc1cn2c3c(=O)n(Cc4ccc(Br)cc4)c(=O)n(C)c3nc2n1CCCO
COc1ccc(S(=O)(=O)Nc2cccc(N3CCCCC3=O)c2)cc1
C#CCn1c(COc2ccccc2OC)nc2ccccc21
O=C(CCSc1ccccc1)NCCCn1ncccc1=O
CC(O)C(O)(C(=O)OCc1ccccc1NC(=O)CCC(=O)O)C(C)O (stereo not drawn)
O=C(Nc1cnoc1)c1ccc(OC(F)(F)F)cc1
Cc1nc(-c2noc(-c3cccnc3)n2)cn1CC(=O)N1CCc2ccccc21
O=C(Nc1cccc(F)c1)c1sccc1S(=O)(=O)N1CCN(c2ccccc2)CC1
Cc1nc(-c2ccc(N3CCN(C(=O)NCc4ccc(F)cc4)CC3)nc2)no1
O=C(Cc1ccc(F)cc1)N1CC(c2nc(-c3cccnc3)no2)C1
CCc1cc(=O)n(CCNC(=O)COc2ccc(F)cc2F)cn1
COc1ccc(S(=O)(=O)Nc2ccc3c(c2)N(C(=O)c2ccccc2)CCC3)cc1F
NC(=O)c1ccccc1OCC#CCNC(=O)c1ccc(=O)[nH]c1
COC(=O)c1ccc2c(=O)n(-c3cc(OC)cc(OC)c3)c(N3CCSCC3)nc2c1
Cc1cc(C(=O)Nc2nc(C(=O)N3CCN(c4cc(Cl)ccc4C)CC3)co2)no1
Cc1nc(-c2cccc(NC(=O)c3coc(NC(=O)c4cnccn4)n3)c2)cs1
COc1ccc(NC(=O)Cn2c(=O)nc(N3CCC(C)CC3)c3ccccc32)cc1Cl
CC(C)c1nnc(C2CCN(Cc3cccnc3)CC2)o1
CN1CCC(n2cnc(-c3ccc(F)cc3)c2-c2ccnc(N)n2)CC1
Cc1ccccc1N1CCN(c2nccn3c(=O)n(CC(=O)Nc4ccc(Cl)cc4)nc23)CC1
Cn1c(=O)c2c(nc(SCCO)n2Cc2ccccc2)n(C)c1=O
O=C(CSc1nnc(Cn2ccc(=O)[nH]c2=O)o1)N1CCC(Cc2ccccc2)CC1
COc1ccc(-c2cc3nn(CC(=O)NCc4ccccc4Cl)c(=O)n3c(C)n2)cc1
COc1cccc(NC(=O)c2cn(CC(O)c3ccccc3)nn2)c1 (stereo not drawn)
CN(C)CCn1c2c(c(=S)[nH]c1=O)CCC2
CCOC(=O)CCC(=O)N1CCN(Cc2csc(-c3ccccc3)n2)CC1
Cc1cc(N2CCN(C(=O)NC3CCCC3)CC2)ncn1
COc1ccc(C)cc1N1CCn2c1nc1c2c(=O)n(Cc2cccc(C)c2)c(=O)n1C
Nc1nc(Nc2ccc(F)c(F)c2)ncc1[N+](=O)[O-]
O=C(NCc1cccs1)N1C2CCC1COC2
CN1CCC(CNC(=O)c2cc(Br)ccc2Cl)CC1
COc1ccccc1C(=O)NCCN1CCN(c2ccccc2OC)CC1
CCNC(=O)c1cn(-c2ccc(SCC(=O)Nc3ccc(C)cc3)nn2)cn1
Cn1cnnc1SCCNC(=O)CNC(=O)c1ccc(=O)[nH]c1
CC(C)c1ccccc1NC(=O)Cc1cc(=O)[nH]c(SCc2ccc(F)cc2)n1
O=C(NCc1ccccc1)Nc1nnc(-c2ccco2)o1
NC(=O)c1ccccc1OCC#CCNC(=O)C1CCC1
Cc1cc(C(O)CCNC(=O)Nc2ccccc2)c(C)o1 (stereo not drawn)
C#CCSc1nnc(N2CCN(c3ccccc3OC)CC2)s1
O=C(c1ccncc1)N1CCc2cc(S(=O)(=O)N3CCOCC3)ccc21
COc1ccc(NC(=O)C(=O)NCCC2=CCCCC2)cc1Cl
COc1ccc(-n2c(C)c(C)n3c4c(=O)n(CC(C)C)c(=O)n(C)c4nc23)cc1
CCOc1ccccc1C(=O)Nn1cnc2c(cnn2-c2cccc(Cl)c2)c1=O
CCN(CC)C(=O)Oc1ccc2c(=O)c(-c3ccc(Br)cc3)coc2c1
COc1ccccc1N1CCN(CCNC(=O)c2ccc(F)cc2)CC1
CCOC(=O)c1ccc(NC(=O)c2coc(NC(=O)C3CC3)n2)cc1
CCN(CC)c1ccc(-c2noc(CN3CCN(c4cccc(C)c4)CC3)n2)cn1
